Data taken from PubChem BioAssay (Tox21).
Inconclusive results are not listed. Unmarked numbers belong to inactive results. Calls of active or inactive are those of the source. Calls follow the shape of the dose curve; as a rule, active = well fitted activation curve with a large enough effect in the repeat runs; inconclusive = weak or mixed curves; inactive = flat fitted curve, though single readings scatter.

test: A CellTox Green Cytotoxicity Assay to monitor cytotoxicity in HEK293 cells - 40 hour (AID 1224871); conditions: CellTox Green fluorescence; series mostly up to 76.8 µM; cytotoxicity increase: at the top concentration; also: nearly all actives have a fitted effect of over 45% in size
Text: National Center for Advancing Translational Sciences [NCATS]
NIH Chemical Genomics Center [NCGC]
U.S. Environmental Protection Agency [EPA]
National Institutes of Environmental Health Sciences [NIEHS]
National Toxicology Program [NTP]
Cell-based models are critical for drug discovery. Determining the natural cytotoxic effects resulting from test compounds is an essential research activity. A CellTox Green Cytotoxicity Assay to monitor cytotoxicity in real time of continues cell culture during 40 hours of the compound treatment was used to screen Tox21 10K library compounds in Hek293 cells. CellTox Green Cytotoxicity Assay is a nonlytic, homogeneous, biofluorescent method to measure cytotoxicity in cell culture after experimental manipulation. The assay system uses a proprietary asymmetric cyanine dye that is excluded from viable cells but preferentially stains the dead cell's DNA. […] Viable cells produce no appreciable increases in fluorescence. Therefore, the fluorescence signal produced by the binding interaction with dead cell DNA is proportional to cytotoxicity.
The mixture of Hek293 cell suspension and reagents were dispensed at 600cells/6 ul/well in 1536-well tissue culture treated black solid bottom plates using a Multidrop dispenser. After the assay plates were incubated at a 37 C/5% CO2 incubator for 5 hours, 23 nL of compounds dissolved in DMSO, positive and negative controls was transferred to the assay plate by a pintool work station. The plates were incubated at 37 C for 40 hours. The fluorescence intensity were measured at 0h, 8h, 16h, 24h, 32h and 40h time points using ViewLux plate reader during compound treatment.
% is scaled to controls: 0 for no effect and ±100 for the full control effect; potency is read from the fitted curve at half-maximal effect.

Row | Structure (SMILES) | cytotoxicity increase | Potency
1 | c1ccoc1 | 2.23% | 
2 | CN1[C@@H]2CC[C@H]1CC(OC(=O)c1cc(Cl)cc(Cl)c1)C2 (stereo not given in full) | 22.2% [at 35.3 µM] | 
3 | CCOC(=O)COc1cc(-c2nn(C)c(OC(F)F)c2Cl)c(F)cc1Cl | -7.9% | 
4 | Cc1c(F)c(F)c(COC(=O)C2C(/C=C(\Cl)C(F)(F)F)C2(C)C)c(F)c1F (stereo not given) | -11.4% | 
5 | CC(C)O.CC(C)O.OCCN(CCO)CCO.OCCN(CCO)CCO.[Ti] | -6.41% | 
6 | O=C1c2ccccc2C(=O)C1C(=O)C(c1ccccc1)c1ccccc1 | -16% [at 35.3 µM] | 
7 | O=C(NCc1cccnc1)Nc1ccc([N+](=O)[O-])cc1 | 25% | 
8 | O=C(O)C1(c2ccc3c(c2)OC[C@H](Cc2ccc(-c4ccccc4)cc2)[C@H]3O)CCCC1 |  | 34.7 µM (active)
9 | CC(C)N(C(=O)COc1nnc(C(F)(F)F)s1)c1ccc(F)cc1 | 9.73% | 
10 | C#CCOC(C(=O)OCCN(C)C)(c1ccccc1)c1ccccc1 | 3.57% [at 35.3 µM] | 
11 | C=CCC1([C@H](C)CCC)C(=O)NC(=O)NC1=O | -3.39% | 
12 | CC(=O)NC1CCSC1=O (stereo not given) | -9.73% [at 35.3 µM] | 
13 | O=S(=O)(Cl)c1ccccc1 | -2.01% | 
14 | Clc1cccc(SC2CCNCC2)n1 | -11.8% [at 35.3 µM] | 
15 | CCN(C)N=O | -9.31% | 
16 | COC(=O)C(Cl)C(=O)OC | 0.529% [at 35.3 µM] | 
17 | NS(=O)(=O)C(F)(F)C(F)(F)C(F)(F)C(F)(F)C(F)(F)C(F)(F)C(F)(F)C(F)(F)F | -12.3% | 
18 | CCOP(=S)(OCC)SCSCC | 0.0093% | 
19 | N#C/C(N)=C(/N)C#N | -9.35% | 
20 | [CH3][Sn]([CH3])([Cl])[Cl] |  | inactive

Row | Structure (SMILES) | cytotoxicity increase | Potency
21 | BrCCCCBr | -4.44% | 
22 | CN(C)c1ccc(N(C)C)cc1 | -0.157% | 
23 | CS/C(C)=N/OC(=O)N(C)SN(C)C(=O)O/N=C(\C)SC |  | 49 µM (active)
24 | ClCc1cccc(Cl)c1 | 1.79% [at 35.3 µM] | 
25 | C/C=C/C=O | -0.571% | 
26 | CCn1cc[n+](C)c1 |  | inactive
27 | CC(C)(C)C(O)C(Oc1ccc(Cl)cc1)n1cncn1 (stereo not given) |  | 5.49 µM (active)
28 | NNC(=O)c1cccnc1 | -1.4% | 
29 | COCCOCCO | -16.4% | 
30 | O=C1CN=C(c2ccccc2)c2cc(Cl)ccc2N1CC1CC1 | 17.6% | 
31 | NCCCNCCCN |  | 62.6 µM (active)
32 | CCCCC(CC)COP(=O)(Oc1ccccc1)Oc1ccccc1 (stereo not given) | 5.18% | 
33 | Cn1cc[n+](C)c1 (tested in a mixture with another compound) | -2.75% | 
34 | O=C(N[C@H](c1ccccc1)[C@@H]1CN2CCC1CC2)c1c(Cl)ccc(C(F)(F)F)c1Cl |  | 78.8 µM (active)
35 | CO[C@@H]1[C@H](OC(=O)NC(=O)CCl)CC[C@]2(CO2)[C@H]1[C@@]1(C)O[C@@H]1CC=C(C)C | -0.615% [at 15.8 µM] | 
36 | O=C(NC(=O)c1c(F)cccc1F)Nc1ccc(OC(F)(F)C(F)OC(F)(F)F)c(Cl)c1 (stereo not given) | -10.2% [at 35.3 µM] | 
37 | CCOP(=S)(OCC)Oc1cc(Cl)c(Br)cc1Cl | 25.4% | 
38 | CCOP(=S)(OCC)SCn1nnc2ccccc2c1=O | 6.5% | 
39 | CC(C)(CCl)C(=O)Cl | -6.12% | 
40 | c1cc2ccc3cccc4ccc(c1)c2c34 | -1.36% | 
